Reference: PubChem BioAssay (NCATS)
Values without a mark were called inactive. Activity calls are given as the source filed them. The call rests on the fitted dose curve; in most records, active means well fitted inhibition curve with a large enough effect; inconclusive means small, poorly fitted or top-dose-only effect; inactive means no such curve, though single readings can be large or run the other way.

experiment: qHTS assay for measurement of the activity of small molecule inhibitors on Zika virus induced Caspase-3 activity in human astrocytoma cells (AID 1224859); settings: SNB-19 ZIKV-induced caspase-3/7, luminescence, 6 h; series mostly up to 45.7 µM; activity change, negative = inhibition: at the top concentration;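 further: plate controls were ZIKV-infected untreated cells for no effect and uninfected cells for full effect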
Outline: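 In SNB-19 cells plated at 250 cells/well and grown 16-20 h, compounds were applied 1 h before ZIKV (2 FFU/cell). Six hours later caspase-3/7 luminescence was recorded.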

For `O=C(NC(O)C(Cl)(Cl)Cl)NC(O)C(Cl)(Cl)Cl` (centres undefined), which “activity change, negative = inhibition” value is on record?
The value was -5.51%.

With `CCN(CC)C(=O)N[C@@H]1C=C2c3cccc4[nH]cc(c34)C[C@@H]2N(C)C1` as the molecule, how does the “activity change, negative = inhibition” value read?
The value was -2.95%.

Which outcome does the source give for `CC(CCc1ccccc1)NC(C)C(O)c1ccc(O)cc1` (centres undefined) here?
The outcome was “inactive”.

For `CCN(CC)CCOC(=O)C(O)(c1ccccc1)c1ccccc1`, which “activity change, negative = inhibition” value is on record?
The value was -12.2%.

For `Clc1ccc(CCC(Cn2ccnc2)Sc2c(Cl)cccc2Cl)cc1` (centres undefined), which outcome is on record?
Its outcome is “inactive”.

Which “activity change, negative = inhibition” value does the source give for `C[C@H]1O[C@@H](O[C@H]2[C@@H](O)C[C@H](O[C@H]3[C@@H](O)C[C@H](O[C@H]4CC[C@@]5(C)[C@H](CC[C@@H]6[C@@H]5CC[C@]5(C)[C@@H](C7=CC(=O)OC7)CC[C@]65O)C4)O[C@@H]3C)O[C@@H]2C)C[C@H](O)[C@@H]1O` here?
Its value is 9.98%.

With `Cc1cccc(C)c1NC1=NCCCS1` as the molecule, how does the outcome read?
The outcome was “inactive”.

For `CC(=O)[C@H]1CC[C@H]2[C@@H]3CC[C@H]4C[C@H](O)CC[C@]4(C)[C@H]3C(=O)C[C@]12C`, which outcome is on record?
Its outcome is “inactive”.

Which outcome does the source give for `COc1ccc(Cc2nccc3cc(OC)c(OC)cc23)cc1OC` here?
The outcome was “inactive”.

For `Oc1cccc2cccnc12`, which outcome is on record?
Its outcome is “inactive”.

For `CC[C@@H](CO)NC(=O)[C@@H]1C=C2c3cccc4[nH]cc(c34)C[C@H]2N(C)C1`, which outcome is on record?
Its outcome is “inactive”.

For `CCCC1CCCCN1` (centres undefined), which “activity change, negative = inhibition” value is on record?
The value was -4.94%.

Which outcome does the source give for `Cc1ccc(S(=O)(=O)N[C@@H](CCCCN)C(=O)CCl)cc1` here?
Its outcome is “inactive”.

Which “activity change, negative = inhibition” value does the source give for `CCOP(=S)(OCC)Oc1cc(C)nc(C(C)C)n1` here?
The value was 0.105%.

For `Clc1cccc(N2CCNCC2)c1`, which “activity change, negative = inhibition” value is on record?
Its value is -9.99%.

For `CC[N+]1(C)CCCC(OC(=O)C(O)(c2ccccc2)c2ccccc2)C1` (centres undefined), which “activity change, negative = inhibition” value is on record?
The value was 0.591%.

With `CCCN1CCC[C@@H]2Cc3nc(N)ncc3C[C@H]21` as the molecule, how does the outcome read?
Its outcome is “inactive”.

With `C#CCOC(C(=O)OCCN(C)C)(c1ccccc1)c1ccccc1` as the molecule, how does the “activity change, negative = inhibition” value read?
Its value is 1.68%.

Which “activity change, negative = inhibition” value does the source give for `CC(C)NCC(O)c1ccccc1Cl` (centres undefined) here?
The value was -2.59%.

For `Nc1ccncc1`, which outcome is on record?
The outcome was “inactive”.

For `CC(C)=CC1C(C(=O)OCc2cccc(Oc3ccccc3)c2)C1(C)C` (centres undefined), which “activity change, negative = inhibition” value is on record?
Its value is -10.3%.

For `N[C@@H](Cc1ccc(Oc2cc(I)c(O)c(I)c2)c(I)c1)C(=O)O`, which “activity change, negative = inhibition” value is on record?
Its value is 10.2%.

With `CC[N+](CC)(CC)CC` as the molecule, how does the outcome read?
Its outcome is “inactive”.

With `CC(C)(C)NCC(O)c1cc(Cl)c(N)c(Cl)c1` (centres undefined) as the molecule, how does the “activity change, negative = inhibition” value read?
The value was 13.2%.

With `Oc1ccccc1-c1ccccc1` as the molecule, how does the “activity change, negative = inhibition” value read?
The value was -1.79%.

For `O=C1NCN(c2ccccc2)C12CCN(CC1COc3ccccc3O1)CC2` (centres undefined), which outcome is on record?
The outcome was “inactive”.

Which outcome does the source give for `CCC1(C2=NCCN2)Cc2ccccc2O1` (centres undefined) here?
Its outcome is “inactive”.

For `CC(C)(C)CC(C)(C)c1ccc(O)cc1`, which outcome is on record?
The outcome was “inactive”.

With `Cc1ccc2c(c1)C1CN(C)CCC1N2` (centres undefined) as the molecule, how does the “activity change, negative = inhibition” value read?
The value was -0.747% [at 20.5 µM].

With `C=CCN1CC[C@]23c4c5ccc(O)c4O[C@H]2C(=O)CC[C@@]3(O)[C@H]1C5` as the molecule, how does the “activity change, negative = inhibition” value read?
The value was -1.62%.

With `Clc1ccc(COC(Cn2ccnc2)c2ccc(Cl)cc2Cl)cc1` (centres undefined) as the molecule, how does the outcome read?
The outcome was “inactive”.

Which outcome does the source give for `CCCN1CCC[C@@H]2Cc3[nH]ncc3C[C@H]21` here?
The outcome was “inactive”.

For `CC(=O)[C@H]1CC[C@H]2[C@@H]3CC[C@H]4C[C@](C)(O)CC[C@]4(C)[C@H]3CC[C@]12C`, which outcome is on record?
The outcome was “inactive”.

Which outcome does the source give for `COc1ccccc1N1CCNCC1` here?
Its outcome is “inactive”.

Which outcome does the source give for `CN1C[C@H](CNC(=O)OCc2ccccc2)C[C@@H]2c3cccc4c3c(cn4C)C[C@H]21` here?
Its outcome is “inactive”.

With `CC1NCCOC1c1ccccc1` (centres undefined) as the molecule, how does the “activity change, negative = inhibition” value read?
Its value is -3.04%.

Which outcome does the source give for `c1ccc2c(c1)OCC(C1=NCCN1)O2` (centres undefined) here?
Its outcome is “inactive”.

With `CN1C(=S)CN=C(c2ccccc2)c2cc(Cl)ccc21` as the molecule, how does the “activity change, negative = inhibition” value read?
The value was -5.69%.

Which “activity change, negative = inhibition” value does the source give for `FC(F)(F)c1cccc(C2=CCN(CCc3ccc4ccccc4c3)CC2)c1` here?
Its value is -16.5%.
